Bioassay records from PubChem BioAssay.
FXIIa single = human FXIIa protease inhibitors, primary screen, biochemical, single well; inhibition, % at 10 µM; Coagulation factor XII (Homo sapiens), P00748; AID 701, 2007; purified human FXIIa, AMC substrate fluorescence, 2 h; 33,000 compounds, 0.2% hits; in the data active means inhibition above about 30%;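 further: 0% = enzyme with vehicle only and 100% = no enzyme blank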
FXIa single inh = human FXIa protease inhibitors, primary screen, biochemical, single compound per well | AID 687, 2007 | inhibition, % at 10 µM | purified human FXIa, fluorogenic AMC substrate cleavage | 33,000 compounds, 0.3% hits;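 active means inhibition above 40% in the primary screen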;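 further: 0% = enzyme without compound and 100% = blank wells lacking enzyme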
Active calls of the source: *; . = not tested or not shown. An excerpt weighted towards active compounds, which were near 0.33% of everything screened.

SMILES	FXIIa single	FXIa single inh
O=C(Oc1cccc2cccnc12)c1ccco1	10	-5
O=C(Nc1ccc(N2CCN(C(=O)c3ccccc3)CC2)cc1)c1ccc2c(c1)OCO2	.	36
CNC(=O)CN(c1ccc(C(C)C)cc1)S(C)(=O)=O	5	2
C=CCn1c(=O)c2c(nc(Br)n2Cc2ccccc2Cl)n(C)c1=O	3	46*
Cc1nc(OCc2ccccc2)c2sc3nc4c(cc3c2n1)COC(C)(C)C4	7	-1
CCC(CO)NCc1ccc(OC2CCCC2)cc1 (stereo unspecified)	-17	66*
N#Cc1cc2c(nc1SCC(=O)Nc1sc3c(c1C#N)CCC3)CCC2	2	42*
Cc1ccc(NC(=O)CN(C)S(=O)(=O)c2cccc3nsnc23)cc1Cl	7	-4
N#CCCN(C(=O)CSc1nc(-c2ccccc2)cn1N)c1ccc(F)cc1	9	-12
Cc1ccc(S(=O)(=O)NC2(C(=O)O)CCCCC2)cc1	16	-3
CCOC(=O)c1c(C)[nH]c(C)c1C(=O)CSc1nnc(-c2ccncc2)n1Cc1ccccc1	1	-7
CC1=CC(=NOC(=O)c2cccc([N+](=O)[O-])c2)C=C(C)C1=O	51*	8
COc1cccc(C(=O)N(Cc2ccccc2)Cc2cc3cc4c(cc3[nH]c2=O)OCCO4)c1	4	47*
Cc1ccc(-c2nn(C)c(=O)c3ccccc23)cc1CNC(=O)Cn1nc(-c2ccccc2)c2ccccc2c1=O	0	3
COc1ccc(-c2nn(C)c(=O)c3ccccc23)cc1NC(=O)Cn1nc(-c2ccccc2)c2ccccc2c1=O	1	-5
Cc1ccc(C(=O)n2nc(-c3cccnc3)nc2N)cc1	92*	42*
COC(=O)c1sc2ncn(-n3c(C)ccc3C)c(=O)c2c1C	6	-9
CCCCNC(=O)C1CCN(c2nc(OC)nc(OC)n2)CC1	-4	-4
CN(C(=O)c1cccc(Nc2ccc(-c3ccc4c(c3)OCCO4)nn2)c1)C1CCCCC1	1	1
CC1=CC(=O)C(C(C)C)=C/C1=N/OC(=O)c1cccc([N+](=O)[O-])c1	-2	7
Cc1cn(C(=O)C(C)N2C(=O)c3ccccc3C2=O)c(C)n1 (stereo unspecified)	5	0
O=C(O)CCCCCCC1C(=O)NC(=O)N1CCC(O)C1CCCCC1 (stereo unspecified)	5	8
Cc1ccc(-c2n[nH]c(=O)c3ccccc23)cc1S(=O)(=O)NCCO	38*	-6
CC1=C(C(=O)OC(C)C)C(c2coc3ccccc3c2=O)C2=C(CCCC2=O)N1 (stereo unspecified)	7	50*
Cc1c(NC(=O)c2cc(C3CC3)on2)c(=O)n(-c2ccccc2)n1C	4	2
SMILES	FXIIa single	FXIa single inh
CC(=O)Oc1ccc2c(C)cc(=O)oc2c1	32*	6
CCOc1ccccc1OC(=O)c1ccco1	5	4
Cc1ccc(NC(=O)C2(S(=O)(=O)c3ccc(C)cc3)CC2)cc1	30*	0
O=S(=O)(Nc1ccc(S(=O)(=O)N2CCCCC2)cc1)c1ccc(Br)s1	-12	0
Nc1nc(NC(=O)Cc2ccccc2)nn1-c1ccccc1	5	-3
O=C(NC1CCCCC1)c1cccc(Cn2cc(Cl)cn2)c1	6	-6
CN(C)c1ccc(/C=N/N2C(=S)SC(C)(C)C2N(O)C(=O)Nc2ccc([N+](=O)[O-])cc2)cc1 (stereo unspecified)	9	-6
Cc1ccc(NC(=O)CCn2cccc2)cc1	3	44*
CCCN(CCC)S(=O)(=O)c1ccc(NS(=O)(=O)c2ccc(F)cc2)cc1	4	5
C1CN(CC23CC4CC(CC(C4)C2)C3)CCO1	2	-4
CCc1cccc(NC(=O)c2snc3c(=O)[nH]cnc23)c1	5	0
O=C(Nc1ncc(Cc2ccccc2)s1)C1COc2ccccc2O1 (stereo unspecified)	5	0
O=C(Oc1cccc(-n2cnnn2)c1)c1ccco1	47*	45*
CCC1CC2CC(NC(C)=O)C1C2 (stereo unspecified)	4	47*
COC(=O)c1cncc(O)c1	5	7
Cc1cccc(NC(=O)c2snc3c(=O)[nH]cnc23)c1	-14	103*
O=C1c2ccccc2C(=O)N1CC1CCCO1 (stereo unspecified)	11	2
CC(c1ccccc1)n1cc(C(=O)NCc2ccccn2)nn1 (stereo unspecified)	8	4
